# Records with an inconclusive call do not appear. Values without a mark were called inactive. Calls follow the shape of the dose curve; as a rule, active = well fitted cell-killing curve with a large enough effect in the repeat runs; inconclusive = weak or mixed curves, or effect the other way; inactive = flat fitted curve, though single readings scatter.
# Assay: qHTS RealTime-Glo MT Cell Viability Assay in HEK293 cells - 8 hour (AID 1224887); also: top concentration of the series differs between compounds; nearly all actives have a fitted effect of over 50% in size
# Details: RealTime-Glo luminescence; series mostly up to 76.8 µM; activity change, negative = cytotoxicity: at the top concentration
# Procedure, shortened: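 Luminescence readout at each listed time point; HEK293, 600 cells/well, RealTime-Glo MT reagent added with cells; compounds pinned (23 nL in DMSO) after 5 h at 37 C; continuous culture at 37 C.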
# % is scaled to controls: 0 for no effect and ±100 for the full control effect.
row,SMILES,"activity change, negative = cytotoxicity"
1,O=C(O)CCCCCCCCCC(=O)O,3.76%
2,Cc1ccccc1C#N,10.3%
3,CC(=O)SCC(CC(=O)c1ccc(C)cc1)C(=O)O (stereo not drawn),8.06% [at 35.3 µM]
4,NCC1CCC(C(=O)Oc2ccc(CCC(=O)O)cc2)CC1 (stereo not drawn),22.3% [at 35.3 µM]
5,CCN1CCN(C(=O)N[C@@H](C(=O)N[C@@H]2C(=O)N3[C@@H]2SC(C)(C)[C@H]3C(=O)O)c2ccccc2)C(=O)C1=O,4.21% [at 35.3 µM]
6,COc1cc(S(N)(=O)=O)cc(C(=O)O)c1OC,3.57% [at 35.3 µM]
7,C/C(=N\O)c1ccc(OCC(=O)N2CCCCC2)cc1,-12.2% [at 35.3 µM]
8,CC(C)(C)C(=O)CC(=O)C(C)(C)C,-21.8%
9,CC(=O)Oc1ccc(C(C)=O)cc1,-5.54%
10,NC[C@H]1O[C@H](O[C@H]2[C@H](O)[C@@H](O[C@H]3O[C@H](CO)[C@@H](O)[C@H](N)[C@H]3O)[C@H](N)C[C@@H]2N)[C@H](N)[C@@H](O)[C@@H]1O,14.7% [at 15.8 µM]
11,CCCc1ncc(C(=O)O)s1,-1.25% [at 35.3 µM]
12,CCCCC(CC)CCC(CC(C)C)OS(=O)(=O)O (stereo not drawn),-1.18%
13,O=C[C@@H](O)[C@H](O)[C@H](O)CO,-7.12%
14,COC(C)(C)CC(C)=O,3.65%
15,CC(C)(O)CCCC1=CCC(C=O)CC1 (stereo not drawn),-11%
16,O=S(=O)(O)c1ccc(Cl)cc1,12.9%
17,CC(C)(C)OC=O,7.01%
18,BrCCOc1ccccc1,-13.9%
19,CN(C)CCc1c[nH]c2ccc(C[C@H]3COC(=O)N3)cc12,2.37% [at 35.3 µM]

row,SMILES,"activity change, negative = cytotoxicity"
1,CCCCCCCCCCCCCCCC(=O)OC,0.781% [at 15.8 µM]
2,CC(C)CC(O)Cc1ccccc1 (stereo not drawn),-1.92%
3,CCCCCCC(O)CO (stereo not drawn),3.69%
4,CN1C(CCl)Nc2cc(Cl)c(S(N)(=O)=O)cc2S1(=O)=O (stereo not drawn),-11.5% [at 35.3 µM]
5,CCCCNCC,-6%
6,CO/N=C(\C(=O)O)c1csc(NC(=O)CCl)n1,6.26% [at 35.3 µM]
7,O=C(CCBr)N1CCN(C(=O)CCBr)CC1,0.0841% [at 35.3 µM]
8,C[C@H]1COc2c(C3(N)CC3)c(F)cc3c(=O)c(C(=O)O)cn1c23,5.39% [at 35.3 µM]
9,O=C(O)Cc1c(Cl)ccc(Cl)c1Cl,2.45%
10,Cc1ccc(NC(N)=O)cc1,5.17%
11,COC(=O)c1c(C)cc(O)c(C)c1O,-22.7%
12,CN1CCN(C(=O)C2CCCCC2)CC1,0.538% [at 35.3 µM]
13,Cc1nnc(C(=O)NC(C)(C)c2nc(C(=O)NCc3ccc(F)cc3)c(O)c(=O)n2C)o1,-0.751% [at 35.3 µM]
14,COC(=O)C(c1ccccc1Cl)N1CCc2sccc2C1 (stereo not drawn),5.3% [at 35.3 µM]
15,C=CC(=O)OCCOCCOCC,0.259%
16,CN(C)c1ccncc1,-2.61%
17,CCCOc1ccc(C(=O)OCCN(CC)CC)cc1N,-5.05% [at 35.3 µM]
18,COCCCOc1cc(C[C@@H](C[C@H](N)[C@@H](O)C[C@H](C(=O)NCC(C)(C)C(N)=O)C(C)C)C(C)C)ccc1OC,-1.58% [at 35.3 µM]
19,O=C1c2ccccc2C(=O)N1CO,-5.16%

# — PubChem BioAssay (Tox21)
